Reference: PubChem BioAssay AID1159580 (chemical genetic matrix, 2015)
Values joined by “and” are separate entries in the source; they are usually repeats but may differ in a detail not shown here. Identical values can stand only once. Hit rate of the full screen: of about 5,500 compounds, about 2,000 (36%) were called active. Another 18% or so got no clear call; they are omitted. No stated cut-off is given here; in the data, active means normalized growth mostly below about 0.91 (no sharp cut-off); inconclusive means no clear call, values can overlap the other calls; inactive means mostly above about 0.92. The list shows a part of the results.

Test: chemical genetic growth profiling, strain panel (AID 1159580);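 further: tested at 20 µM; growth read once vehicle control cultures reached saturation at 30 °C; 1 = growth at the plate median or of vehicle wells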
Settings: S. cerevisiae deletion strains, growth OD

For C#C[C@]1(O)CCC2C3CCC4=Cc5oncc5C[C@]4(C)C3CC[C@@]21C (stereo partly specified), the normalized growth (locus YAL021C, strain ccr4, stronger effect = lower value) was 1.05 (inactive), the normalized growth (locus YAL026C, strain drs2, stronger effect = lower value) was 0.977 (inactive) and the normalized growth (locus YAL030W, strain snc1, stronger effect = lower value) was 0.94 (inactive). For the same molecule, the normalized growth (locus YBL061C, strain skt5, stronger effect = lower value) was 0.941 (inactive), the normalized growth (locus YBR009C, strain hhf1, stronger effect = lower value) was 0.918 (inactive) and the normalized growth (locus YBR021W, strain FUR4, stronger effect = lower value) was 1.01 (inactive). The normalized growth (locus YBR023C, strain chs3, stronger effect = lower value) was 0.958 (inactive), the normalized growth (locus YBR171W, strain sec66, stronger effect = lower value) was 0.937 (inactive) and the normalized growth (locus YBR229C, strain ROT2, stronger effect = lower value) was 0.898 (active). For the same molecule, the normalized growth (locus YBR231C, strain swc5, stronger effect = lower value) was 0.966 (inactive), the normalized growth (locus YBR279W, strain paf1, stronger effect = lower value) was 0.969 (inactive) and the normalized growth (locus YCL011C, strain gbp2, stronger effect = lower value) was 0.97 (inactive). The normalized growth (locus YCL016C, strain dcc1, stronger effect = lower value) was 0.996 (inactive), the normalized growth (locus YCL029C, strain bik1, stronger effect = lower value) was 0.919 (inactive) and the normalized growth (locus YCL061C, strain MRC1, stronger effect = lower value) was 0.943 (inactive). For the same molecule, the normalized growth (locus YCL069W, strain vba3, stronger effect = lower value) was 0.956 (inactive), the normalized growth (locus YCR088W, strain abp1, stronger effect = lower value) was 0.943 (inactive) and the normalized growth (locus YDL005C, strain med2, stronger effect = lower value) was 0.954 (inactive). The normalized growth (locus YDL035C, strain GPR1, stronger effect = lower value) was 0.94 (inactive), the normalized growth (locus YDL040C, strain nat1, stronger effect = lower value) was 0.958 (inactive) and the normalized growth (locus YDL074C, strain BRE1, stronger effect = lower value) was 0.725 (active). The normalized growth (locus YDL101C, strain DUN1, stronger effect = lower value) was 0.906 (inactive), the normalized growth (locus YDL185W, strain tfp1, stronger effect = lower value) was 0.932 (inactive) and the normalized growth (locus YDL192W, strain arf1, stronger effect = lower value) was 0.933 (inactive). For the same molecule, the normalized growth (locus YDR001C, strain nth1, stronger effect = lower value) was 0.961 (inactive), the normalized growth (locus YDR069C, strain doa4, stronger effect = lower value) was 0.96 (inactive) and the normalized growth (locus YDR101C, strain arx1, stronger effect = lower value) was 0.887 (active). The normalized growth (locus YDR137W, strain rgp1, stronger effect = lower value) was 0.859 (inactive), the normalized growth (locus YDR150W, strain NUM1, stronger effect = lower value) was 0.929 (inactive) and the normalized growth (locus YDR159W, strain sac3, stronger effect = lower value) was 0.839 (active). For the same molecule, the normalized growth (locus YDR162C, strain NBP2, stronger effect = lower value) was 0.866 (inactive), the normalized growth (locus YDR195W, strain ref2) was 0.978 (inactive) and the normalized growth (locus YDR297W, strain sur2, stronger effect = lower value) was 0.937 (inactive). The normalized growth (locus YDR318W, strain mcm21, stronger effect = lower value) was 0.891 (active), the normalized growth (locus YDR334W, strain swr1, stronger effect = lower value) was 0.965 (inactive) and the normalized growth (locus YDR335W, strain msn5, stronger effect = lower value) was 0.95 (inactive). The normalized growth (locus YDR388W, stronger effect = lower value) was 0.957 (inactive), the normalized growth (locus YDR392W, strain spt3, stronger effect = lower value) was 0.542 (active) and the normalized growth (locus YDR502C, strain sam2, stronger effect = lower value) was 0.887 (active). For the same molecule, the normalized growth (locus YEL003W, strain gim4, stronger effect = lower value) was 0.932 (inactive), the normalized growth (locus YEL037C, strain rad23, stronger effect = lower value) was 0.971 (inactive) and the normalized growth (locus YEL061C, strain CIN8 (second series), stronger effect = lower value) was 0.958 (inactive). The normalized growth (locus YEL061C, strain CIN8, stronger effect = lower value) was 0.93 (inactive), the normalized growth (locus YER015W, strain faa2, stronger effect = lower value) was 0.961 (inactive) and the normalized growth (locus YER016W, strain bim1, stronger effect = lower value) was 0.969 (inactive). The normalized growth (locus YER110C, stronger effect = lower value) was 0.933 (inactive), the normalized growth (locus YER111C, strain swi4, stronger effect = lower value) was 0.978 (inactive) and the normalized growth (locus YER155C, strain BEM2 (second series), stronger effect = lower value) was 0.828 (active). The normalized growth (locus YER155C, strain BEM2, stronger effect = lower value) was 0.903 (active), the normalized growth (locus YER167W, strain BCK2, stronger effect = lower value) was 0.939 (inactive) and the normalized growth (locus YFR010W, strain ubp6, stronger effect = lower value) was 0.927 (inactive). For the same molecule, the normalized growth (locus YGL078C, strain dbp3, stronger effect = lower value) was 0.962 (inactive), the normalized growth (locus YGL086W, strain mad1, stronger effect = lower value) was 0.85 (active) and the normalized growth (locus YGL167C, strain pmr1, stronger effect = lower value) was 0.942 (inactive). For the same molecule, the normalized growth (locus YGL173C, strain kem1, stronger effect = lower value) was 0.929 (inactive), the normalized growth (locus YGL227W, strain vid30, stronger effect = lower value) was 0.958 (inactive) and the normalized growth (locus YGL240W, strain doc1, stronger effect = lower value) was 0.94 (inactive). For the same molecule, the normalized growth (locus YGL248W, strain PDE1, stronger effect = lower value) was 0.892 (inactive), the normalized growth (locus YGL253W, strain hxk2, stronger effect = lower value) was 0.946 (inactive) and the normalized growth (locus YGR135W, strain pre9, stronger effect = lower value) was 0.999 (inactive). For the same molecule, the normalized growth (locus YGR252W, strain gcn5, stronger effect = lower value) was 0.99 (inactive), the normalized growth (locus YHR013C, strain ard1, stronger effect = lower value) was 1.01 (inactive) and the normalized growth (locus YHR027C, strain rpn1, stronger effect = lower value) was 0.979 (inactive). The normalized growth (locus YHR030C, strain SLT2, stronger effect = lower value) was 0.825 (active) and 0.957 (inactive), the normalized growth (locus YHR079C, strain IRE1 (second series), stronger effect = lower value) was 0.924 (active) and the normalized growth (locus YHR079C, strain IRE1, stronger effect = lower value) was 0.964 (inactive). For the same molecule, the normalized growth (locus YHR094C, strain hxt1, stronger effect = lower value) was 0.939 (inactive), the normalized growth (locus YHR129C, strain ARP1, stronger effect = lower value) was 0.889 (active) and the normalized growth (locus YHR142W, strain chs7, stronger effect = lower value) was 0.888 (inactive). For the same molecule, the normalized growth (locus YHR200W, strain rpn10, stronger effect = lower value) was 0.912 (active), the normalized growth (locus YIL066C, strain RNR3, stronger effect = lower value) was 0.785 (active) and the normalized growth (locus YIL073C, strain SPO22, stronger effect = lower value) was 0.871 (inactive). The normalized growth (locus YIL125W, strain kgd1, stronger effect = lower value) was 0.917 (active), the normalized growth (locus YIR030C, strain dcg1, stronger effect = lower value) was 0.927 (active) and the normalized growth (locus YJL092W, strain hpr5, stronger effect = lower value) was 0.934 (inactive). For the same molecule, the normalized growth (locus YJL095W, strain BCK1 (second series), stronger effect = lower value) was 0.976 (inactive), the normalized growth (locus YJL095W, strain BCK1, stronger effect = lower value) was 0.729 (active) and 0.973 (inactive) and the normalized growth (locus YJL115W, strain asf1, stronger effect = lower value) was 0.952 (inactive). For the same molecule, the normalized growth (locus YJL129C, strain trk1, stronger effect = lower value) was 0.83 (active), the normalized growth (locus YJL134W, strain LCB3, stronger effect = lower value) was 0.944 (inactive) and the normalized growth (locus YJL154C, strain vps35, stronger effect = lower value) was 0.961 (inactive). The normalized growth (locus YJL164C, strain tpk1, stronger effect = lower value) was 0.973 (inactive), the normalized growth (locus YJL166W, strain qcr8, stronger effect = lower value) was 0.899 (active) and the normalized growth (locus YJL168C, strain set2, stronger effect = lower value) was 0.941 (inactive). The normalized growth (locus YJL187C, strain SWE1 (second series), stronger effect = lower value) was 0.904 (inactive) and the normalized growth (locus YJR043C, strain POL32, stronger effect = lower value) was 0.93 (inactive).
